Screening data as filed in PubChem.
A selection: hits, their analogues and other compounds. The true share with any hit is near 2.5%.
GRK2 inh = compounds blocking aptamer binding on GRK2 – biochemical, human GRK2, bead flow cytometry, HTS, primary screen; FAM-aptamer displacement from GRK2; AID 488847, 2010; Beta-adrenergic receptor kinase 1 (Homo sapiens), P25098; inhibition of aptamer binding, % at 10 µM; 330,000 compounds, 0.59% hits;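 active means inhibition of aptamer binding above 40%, roughly 3 SD of noise, on plates passing a quality check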;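 further: median bead fluorescence of bound FAM aptamer so fluorescent compounds give negative values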
MEKK3 PB1 HTS = modulators of MEKK3-MEK5 PB1 binding, primary screen, biochemical, wildtype MEKK3, multiplex bead flow cytometry, Alexa488-MEK5; bead-based flow cytometry, Alexa488-MEK5 binding to MEKK3; actives lie on both sides; 0 = blocked by unlabeled MEK5, 100 = vehicle; binding response (% of control), % at 10 µM; 290,000 compounds, 1.4% hits;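 active means binding response more than 3 SD above or below the average of its plate-row segment, actives on both sides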;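 further: Alexa488 bead fluorescence after subtracting the streptavidin-only scavenger bead signal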
Target sequence (Q99759 whole entry, looked up): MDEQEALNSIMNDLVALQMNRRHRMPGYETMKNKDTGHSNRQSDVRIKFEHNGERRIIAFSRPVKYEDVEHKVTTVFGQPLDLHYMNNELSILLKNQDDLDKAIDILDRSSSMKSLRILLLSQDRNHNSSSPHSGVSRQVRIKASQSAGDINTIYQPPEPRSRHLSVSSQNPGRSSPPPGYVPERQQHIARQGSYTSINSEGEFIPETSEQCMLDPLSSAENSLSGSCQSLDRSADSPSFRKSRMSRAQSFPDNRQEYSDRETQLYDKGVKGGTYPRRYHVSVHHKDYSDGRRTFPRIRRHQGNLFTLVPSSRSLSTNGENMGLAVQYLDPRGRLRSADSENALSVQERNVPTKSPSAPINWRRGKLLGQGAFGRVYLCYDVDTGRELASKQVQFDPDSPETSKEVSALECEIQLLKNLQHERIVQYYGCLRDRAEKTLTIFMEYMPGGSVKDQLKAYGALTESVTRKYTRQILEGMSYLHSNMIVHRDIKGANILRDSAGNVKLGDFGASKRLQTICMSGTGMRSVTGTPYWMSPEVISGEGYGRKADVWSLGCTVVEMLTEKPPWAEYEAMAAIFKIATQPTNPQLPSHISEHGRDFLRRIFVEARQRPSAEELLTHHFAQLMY
MEKK2mut PB1 HTS = MEK5 binding signal on mutant MEKK2 PB1, primary screen, biochemical, multiplex bead flow cytometry, Alexa488-MEK5; Alexa488-MEK5 binding to MEKK2 mutant; percent response, % at 10 µM; 290,000 compounds, 0.35% hits; in the data active means percent response above about 24%, passing the limit was not always enough
MEKK2 WT-MEK5 = modulators of MEK5 binding to wildtype MEKK2, primary screen, biochemical, multiplex bead flow cytometry, Alexa488-MEK5 | Mitogen-activated protein kinase kinase kinase 2 (Homo sapiens), Q9Y2U5 | Alexa488-MEK5 binding to MEKK2 WT; actives lie on both sides | binding response (% of control), % at 10 µM | 290,000 compounds, 1.1% hits | AID 1531, 2009; in the data active means binding response below about 67% or above about 130%
The depositor's hits bear a star; x = no result shown; [ ] = dose if it differs, or a comment.

SMILES	GRK2 inh	MEKK3 PB1 HTS	MEKK2mut PB1 HTS	MEKK2 WT-MEK5
O=S(=O)(Cc1ccccc1)N1CCc2ccccc21	18	90	74*	x
COCCNc1nc2ccccc2n2cnnc12	0	96	1	100
COc1cccc(CC2(CO)CCN(Cc3cnc(N4CCOCC4)s3)CC2)c1	7	99	-9	99
O=C(O)CCCN1C(=O)/C(=C\c2ccco2)SC1=S	x	99	-8	94
COc1ccc(N=C2O/C(=C/c3sc(=S)n(CC4CCCO4)c3O)N=C2C#N)cc1 (stereo not drawn)	10	98	6	33*
COc1cc(/C=N/NC(=S)NC(C)C)ccc1OCC(=O)Nc1c(C)cc(C)cc1C	3	97	-2	100
CC(C)Nc1ccc(Nc2ccnc3cc4ccccc4cc23)cc1	0	109	80*	208*
CC(=O)N1CCC(CCCC2CCN(C(C)=O)CC2)CC1	0	x	x	x
O=C(CN1CCN(c2cccc(C(F)(F)F)c2)CC1)Nc1cccc(C(F)(F)F)c1	2	99	-1	101
CCN(CC1CCCN(CCc2cccc(F)c2)C1)C(=O)c1cc2ccccc2o1 (stereo not drawn)	0	102	10	107
Nc1nc(Nc2ccccc2)nc2ccccc12	0	102	9	117
CC1(C)OC(=O)C(=Cc2ccc(-c3ccc(S(N)(=O)=O)cc3)o2)C(=O)O1	0	2.0*[inhibitor]	-42	2.0*[inhibitor]
CCOc1ccccc1OCC(=O)OCC(=O)c1c(C)[nH]c2ccccc12	0	x	x	x
C/C=C(\C)C(=O)Nc1cccc(C2=NOC3(C2)C[C@@H](C(N)=O)N(C(=O)c2ccccc2C(=O)c2ccccc2)C3)c1 (stereo partly drawn)	5	58	-17	67
CN(Cc1cccnc1)C(=O)CCCc1c[nH]c2ccccc12	0	104	26*	135*
CCOc1ccc(NCc2cccn2-c2nnc(N3CCC(C(=O)NCCCN4CCCCC4C)CC3)s2)cc1 (stereo not drawn)	0	104	33*	147*
COCCCNC(=O)/C(C#N)=C/c1ccc(OCC(=O)O)c(OC)c1	44*	101	8	91
O=C(Nc1ccc(Br)cc1)N1CCCC(O)C1 (stereo not drawn)	56*	108	7	111
CCOc1ccc(CC(=N)C2=C(O)CC(C)(C)CC2=O)cc1OCC	0	108	0	101
CN1CCN(C(=O)c2ccc3c(=O)n(-c4ccc(F)cc4)c(=S)[nH]c3c2)CC1	1	99	6	103
Cc1ccc(NC(=O)COC(=O)Cc2ccsc2)cc1S(=O)(=O)N(C)C	27	85	-20	83
CCOc1ccc2nc(N/C(N)=N/C(=S)Nc3ccc(C)c(C)c3)nc(C)c2c1	94*	106	-2	103
O=C(/C=C/c1ccco1)N1CCN(S(=O)(=O)c2ccccc2)CC1	78*	x	x	x
Cc1cc(NS(=O)(=O)c2ccc(NC(=O)CSc3nnc(-c4ccco4)n3N)cc2)nc(C)n1	1	99	19	114
O=C(O)c1ccc(N/N=C/C=C/c2ccc([N+](=O)[O-])o2)cc1	91*	100	2	94
SMILES	GRK2 inh	MEKK3 PB1 HTS	MEKK2mut PB1 HTS	MEKK2 WT-MEK5
O=C(N=C1SC2CS(=O)(=O)CC2N1c1ccc(F)c(Cl)c1)C1CC1 (stereo not drawn)	1	96	-13	92
CC(C)CNC1=CC(=O)CC(c2ccco2)C1 (stereo not drawn)	4	96	-3	97
O=C(NCCNC(=O)c1ccco1)c1ccco1	1	99	2	99
O=C(NNC(=O)c1cccnc1SCc1cccc([N+](=O)[O-])c1)c1ccccn1	0	134*	-1	106
Cc1ccc(NC(=O)c2ccco2)c(NC(=O)c2ccccc2)c1	4	0.0*[inhibitor]	-26	-12*[inhibitor]
Cc1ccc(-n2c(-c3ccc(Br)cc3)c[n+]3c2CCc2ccc4cccnc4c2-3)cc1	0	105	24	153*
C(=N\Nc1nc2ccccc2[nH]1)/c1c[nH]c2ccccc12	0	105	11	155*
CC(C(=O)O)N1C(=O)/C(=C/C=C/c2ccco2)SC1=S (stereo not drawn)	98*	98	-1	96
O=C(NCCCN1CCCCCC1)c1cc2c(=O)oc3ccccc3c2s1	0	106	23	136*
O=C(NCCNC(=O)c1ccccc1F)c1ccco1	0	0.0*[inhibitor]	-25	-12*[inhibitor]
